# A selection: hits, their analogues and other compounds. The true share with any hit is near 0.33%.
# FXIIa single = human FXIIa protease inhibitors, primary screen, biochemical, single well. inhibition, % at 10 µM. purified human FXIIa, AMC substrate fluorescence, 2 h. 0.2% of 33,000 active. AID 701, 2007. Coagulation factor XII (Homo sapiens), P00748; in the data active = inhibition above about 30%;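 also: 0% = enzyme with vehicle only and 100% = no enzyme blank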
# FXIa inh = human FXIa protease inhibitors, primary screen, biochemical, single compound per well; Coagulation factor XI (Homo sapiens), P03951; purified human FXIa, fluorogenic AMC substrate cleavage; inhibition, % at 10 µM; 0.3% of 33,000 active;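 active = inhibition above 40% in the primary screen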;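 also: 0% = enzyme without compound and 100% = blank wells lacking enzyme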
# * = called active by the depositor.
SMILES,FXIIa single,FXIa inh
CCN1CCN(CC(=O)c2c(C)n(Cc3ccccc3)c3ccc(OC)cc23)CC1,8,-6
N#Cc1cc2c(nc1SCC(=O)Nc1cc(Cl)ccc1Cl)C1CCN2CC1,4,3
CN(C)CCc1nc2ccccc2c(=O)n1-c1ccccc1,6,-2
CCOC(=O)c1c(C)n(Cc2ccccc2)c2ccc(OCC(O)Cn3nc(C)cc3C)cc12 (centres undefined),-15,101*
CCCc1nc2ccccc2c(=O)n1-c1ccc(OC)cc1,1,42*
Cc1ccc(-c2cc(C(F)F)n3ncc(C(=O)N4CCC5(CC4)OCCO5)c3n2)cc1,2,-7

# Screens (PubChem BioAssay)
